Results filed as inconclusive are left out. A call without a number means that no potency is given here. The source made the active and inactive calls. Unless noted, the call rests on the fitted dose curve; in most records, active means well fitted curve in the direction sought with a large enough effect; inconclusive means small, poorly fitted or top-dose-only effect, or another doubt; inactive means no such curve, though single readings can be large; an effect the other way counts as inactive or inconclusive.
Columns and labels:
[1] = target: Mitogen-activated protein kinase 10 (Mus musculus) (UniProt Q61831); experiment: JNK3 AlphaScreen Assay (AID 530; active means well fitted curve in either direction with a large enough effect, not every such curve was filed as active;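 further: kinase came from lysate of stimulated human HepG2 cells; signal reports phosphorylation of biotinylated GST-cJun 1-79 at Ser73 with 10 µM ATP; series mostly up to about 57 µM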)
Outline: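 Pre-activated (IL-1β/TNFα) JNK3 in HepG2 lysates phosphorylates biotin-GST-cJun(1-79), 10 uM ATP; anti-phospho-cJun(Ser73) AlphaScreen read at room temperature, pH 7.6 Tris buffer. Compounds pre-incubated 15 min as titrations.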

[2] = target: Cytochrome P450 3A4 (Homo sapiens) (UniProt P08684); experiment: qHTS Assay for Inhibitors and Substrates of Cytochrome P450 3A4 (AID 884); further: nearly all actives have a fitted effect of over 50% in size; further: potency means the concentration at half of the fitted maximal effect
Outline: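 20 nM human CYP3A4 with 25 uM Luciferin-PPXE (at KM) in 200 mM KPO4, preincubated 10 min with compound; NADPH regeneration started a 60 min RT reaction. Luciferin detected by luminescence, normalized to 57 uM ketoconazole as full inhibition.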

[3] = target: Cytochrome P450 3A4 (Homo sapiens) (UniProt P08684); experiment: qHTS Assay for Activators of Cytochrome P450 3A4 (AID 885); further: nearly all actives have a fitted effect of over 65% in size
Outline: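 Human CYP3A4 (20 nM) with Luciferin-PPXE at 25 uM (its KM) in 200 mM KPO4; 10 min compound preincubation, then NADPH regeneration and 60 min reaction at RT. Luciferin read by luminescence; normalized to 57 uM ketoconazole full inhibition.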

Chain of Cytochrome P450 3A4 (Homo sapiens) (P08684 whole entry, looked up): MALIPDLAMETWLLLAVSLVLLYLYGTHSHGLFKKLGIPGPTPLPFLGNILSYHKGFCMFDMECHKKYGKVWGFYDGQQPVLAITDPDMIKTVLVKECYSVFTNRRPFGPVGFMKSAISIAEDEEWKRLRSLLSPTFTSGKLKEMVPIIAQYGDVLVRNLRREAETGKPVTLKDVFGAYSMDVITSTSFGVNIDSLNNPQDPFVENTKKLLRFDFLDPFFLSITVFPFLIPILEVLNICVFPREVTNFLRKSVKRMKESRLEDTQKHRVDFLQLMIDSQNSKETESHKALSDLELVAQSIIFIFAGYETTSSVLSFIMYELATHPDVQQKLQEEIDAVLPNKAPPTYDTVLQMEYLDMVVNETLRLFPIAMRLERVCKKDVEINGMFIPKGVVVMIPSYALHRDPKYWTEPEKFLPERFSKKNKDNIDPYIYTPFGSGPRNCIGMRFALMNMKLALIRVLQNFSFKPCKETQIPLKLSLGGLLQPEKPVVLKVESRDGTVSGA

| SMILES | outcome [1] | Potency [2] | Potency [3] |
| --- | --- | --- | --- |
| CNC(=O)C1(C)C=CCN1C(=O)OC (stereo not drawn) | inactive | inactive |  |
| CCCCCCN(C(=O)CCCCCN1C(=O)NC(c2ccc3ccccc3c2)C(C(=O)OCc2ccccc2)=C1C)C(C(=O)NCCCC)c1ccc(OCC(=O)OC)c(C(=O)OC)c1 (stereo not drawn) | inactive | 2.51 µM (active) | inactive |
| CC(=O)N1CC=CC1(CC(C)C)C(=O)O (stereo not drawn) | inactive | inactive |  |
| CC(=O)N1[C@H](Cc2ccccc2)C=C[C@]1(C)C(=O)NCc1cc(F)cc(C(F)(F)F)c1 | inactive | 6.31 µM (active) | inactive |
| COC(=O)c1ccc(C(NC(=O)OCc2ccccc2)/C(C)=C/[C@@H](C)C(=O)N[C@@H](CO)Cc2ccccc2)cc1 (stereo partly drawn) | inactive | 3.16 µM (active) | inactive |
| CNC(=O)C1(CC(C)C)C=CCN1C(C)=O (stereo not drawn) | inactive | inactive |  |
| COC(=O)[C@H](Cc1ccccc1)NC(=O)[C@@]1(C)C[C@@H]1[C@@H](NC(=O)OCc1ccccc1)c1ccccc1 | inactive | 2 µM (active) | inactive |
| COC(=O)c1ccc(C(NC(=O)OCc2ccccc2)/C(F)=C/[C@@H](C)C(=O)Nc2ccc(OC)cc2)cc1 (stereo partly drawn) | inactive | 2 µM (active) | inactive |
| COC(=O)c1ccc(C(NC(=O)OCc2ccccc2)/C(C)=C/[C@@H](C)C(=O)NCc2nn(-c3ccccc3)nc2C)cc1 (stereo partly drawn) | inactive | 2.51 µM (active) | inactive |
| COC(=O)c1ccc(C(NC(=O)OCc2ccccc2)/C(=C/[C@@H](C)C(=O)NC2CCCCC2)c2cccnc2)cc1 (stereo partly drawn) | inactive | 1.26 µM (active) | inactive |
| COC(=O)c1ccc(C(NC(=O)OCc2ccccc2)/C(=C/[C@@H](C)C(=O)NCc2cccnc2)c2cccnc2)cc1 (stereo partly drawn) | inactive | 1 µM (active) | inactive |
| COC(=O)c1ccc(C(/C=C/[C@@H](C)C(=O)N[C@H](C)CO)NC(=O)OCc2ccccc2)cc1 (stereo partly drawn) | inactive | 15.8 µM (active) | inactive |
| Cc1ccc(CNC(=O)C2(CC(C)C)C=CCN2C(=O)c2ccccc2)o1 (stereo not drawn) | inactive | 15.8 µM (active) | inactive |
| CCCC[C@@H]1C[C@H]1[C@@H](NP(=O)(c1ccccc1)c1ccccc1)c1ccccc1OC | inactive | 3.98 µM (active) | inactive |
| COC(=O)c1ccc(C(NC(=O)OCc2ccccc2)/C(F)=C/[C@@H](C)C(=O)NCCO)cc1 (stereo partly drawn) | inactive | 15.8 µM (active) | inactive |
| COCCNC(=O)[C@@]1(C)C=C[C@@H](Cc2ccccc2)N1C(=O)c1ccccc1 | inactive | 7.94 µM (active) | inactive |
| COC(=O)c1ccc(C(NC(=O)OCc2ccccc2)/C(F)=C/[C@@H](C)C(=O)NCCc2c[nH]c3ccc(OC)cc23)cc1 (stereo partly drawn) | inactive | 1.26 µM (active) | inactive |
| CC1(C(=O)NCCN2CCOCC2)C=CC2(CCCCC2)N1C(=O)c1ccccc1 (stereo not drawn) | inactive | 7.94 µM (active) | inactive |
| CCCCNC(=O)C(c1ccc(OCC(=O)OC)c(C(=O)OC)c1)N(CCc1ccccn1)C(=O)CCCCCN1C(=O)NC(c2ccc(-c3ccccc3)cc2)C(C(=O)OCc2ccccc2)=C1C (stereo not drawn) | inactive | 7.94 µM (active) | inactive |
| CNC(=O)[C@@]1(Cc2ccccc2)C=C[C@@H](C)N1C(=O)OC | inactive | 12.6 µM (active) | inactive |
| COC(=O)c1ccc(C(/C=C/[C@@H](C)C(=O)NCc2ccccc2)NC(=O)OCc2ccccc2)cc1 (stereo partly drawn) | inactive | 5.01 µM (active) | inactive |
| COC(=O)c1ccc(C(NC(=O)OCc2ccccc2)/C(F)=C/[C@@H](C)C(=O)NC2CCCCC2)cc1 (stereo partly drawn) | inactive | 3.98 µM (active) | inactive |
| COC(=O)N1[C@H](Cc2ccccc2)C=C[C@]1(C)C(=O)NCc1ccccn1 | inactive | 7.94 µM (active) | inactive |
| COC(=O)c1ccc(C(NC(=O)OCc2ccccc2)/C(F)=C/[C@@H](C)C(=O)NCc2ccc(OC)c(OC)c2)cc1 (stereo partly drawn) | inactive | 5.01 µM (active) | inactive |
| CC(=O)N1[C@H](C)C=C[C@]1(Cc1ccccc1)C(=O)NCCN1CCOCC1 | inactive | 12.6 µM (active) | inactive |
| CC(C)CC1(C(=O)NCCc2c[nH]c3ccccc23)C=CCN1C(=O)c1ccccc1 (stereo not drawn) | inactive | 3.16 µM (active) | inactive |

| SMILES | outcome [1] | Potency [2] | Potency [3] |
| --- | --- | --- | --- |
| COC(=O)c1ccc(C(NC(=O)OCc2ccccc2)/C(C)=C/[C@@H](C)C(=O)NCc2cc(C)on2)cc1 (stereo partly drawn) | inactive | 2 µM (active) | inactive |
| COC(=O)c1ccc(C(NC(=O)OCc2ccccc2)/C(=C/[C@@H](C)C(=O)NCc2ccc(OC)c(OC)c2)c2cccnc2)cc1 (stereo partly drawn) | inactive | 3.16 µM (active) | inactive |
| CC1(C(=O)NCc2cc(F)cc(C(F)(F)F)c2)C=CC2(CCCCC2)N1C(=O)c1ccccc1 (stereo not drawn) | inactive | 6.31 µM (active) | inactive |
| COC(=O)[C@@]1(C)C=C[C@@H](Cc2ccccc2)N1C | inactive | 12.6 µM (active) | inactive |
| CN(C)C(=O)[C@@H]1C[C@H]1[C@@H](NC(=O)OCc1ccccc1)c1ccccc1 | inactive | 10 µM (active) | inactive |
| CN(C)c1ccc(CNC(=O)C2(C)C=CCN2C(=O)c2ccccc2)cc1 (stereo not drawn) | inactive | 10 µM (active) | inactive |
| COC(=O)c1ccc(C(/C=C/[C@@H](C)C(=O)NCc2ccc(OC)c(O)c2)NC(=O)OCc2ccccc2)cc1 (stereo partly drawn) | inactive | 6.31 µM (active) | inactive |
| CCCCCCN(C(=O)CCCCCN1C(=O)NC(c2cccc([N+](=O)[O-])c2)C(C(=O)OCc2ccccc2)=C1C)C(C(=O)NCCCC)c1ccc(OCC(=O)OC)c(C(=O)OC)c1 (stereo not drawn) | inactive | 3.16 µM (active) | inactive |
| CCC[C@@H]1C[C@@]1(CCC)[C@@H](NP(=O)(c1ccccc1)c1ccccc1)c1ccc(C(=O)OC)cc1 | inactive | 3.16 µM (active) | inactive |
| CN(C)C(=O)[C@]1(C)C[C@H]1[C@H](NC(=O)CNC(=O)[C@@H]1CCCN1C(=O)[C@]1(C)C[C@H]1[C@H](NC(=O)OCc1ccccc1)c1ccccc1)c1ccccc1 | inactive | 0.398 µM (active) | inactive |
| COC(=O)c1ccc(C(NC(=O)OCc2ccccc2)/C(F)=C/[C@@H](C)C(=O)NCCN2CCOCC2)cc1 (stereo partly drawn) | inactive | 3.98 µM (active) | inactive |
| COC(=O)N1CC=CC1(C)C(=O)NCc1cc(F)cc(C(F)(F)F)c1 (stereo not drawn) | inactive | 15.8 µM (active) | inactive |
| COC(=O)c1ccc(C(NC(=O)OCc2ccccc2)/C(=C/[C@@H](C)C(=O)NCc2ccncc2)c2cccnc2)cc1 (stereo partly drawn) | inactive | 1.26 µM (active) | inactive |
| CC(C)CC1(C(=O)NCCN2CCOCC2)C=CCN1C(=O)c1ccccc1 (stereo not drawn) | inactive | 12.6 µM (active) | inactive |
| CC(=O)N1CC=CC1(CC(C)C)C(=O)NCCc1c[nH]c2ccccc12 (stereo not drawn) | inactive | 3.98 µM (active) | inactive |
| C[C@]1(C(=O)NCC2CC2)C=C[C@@H](Cc2ccccc2)N1C(=O)c1ccccc1 | inactive | 2 µM (active) | inactive |
| COC(=O)c1ccc(C(NC(=O)OCc2ccccc2)/C(=C/[C@@H](C)C(=O)N(C)C)c2cccnc2)cc1 (stereo partly drawn) | inactive | 5.01 µM (active) | inactive |
| COC(=O)c1ccc(C(NC(=O)OCc2ccccc2)/C(F)=C/[C@@H](C)C(=O)NCc2cc(F)cc(F)c2)cc1 (stereo partly drawn) | inactive | 3.98 µM (active) | inactive |
| COC(=O)c1ccc(C(NC(=O)OCc2ccccc2)/C(C)=C/[C@@H](C)C(=O)NCCO)cc1 (stereo partly drawn) | inactive | 2.51 µM (active) | inactive |
| CCNC(=O)[C@H](C)/C=C/C(NC(=O)OCc1ccccc1)c1ccc(C(=O)OC)cc1 (stereo partly drawn) | inactive | 6.31 µM (active) | inactive |
| CC(=O)N1C2(C=CC1(C)C(=O)NCc1cc(F)cc(C(F)(F)F)c1)CCCCC2 (stereo not drawn) | inactive | 10 µM (active) | inactive |
| CC1(C)OCC(CSC2=C(SCC3COC(C)(C)O3)C(=O)c3ncccc3C2=O)O1 (stereo not drawn) | inactive | 15.8 µM (active) | inactive |
| CC(C)(C)NC(=O)C(c1ccc(I)cc1)N(CCN1CCOCC1)C(=O)CCCNC(=O)c1ccccc1 (stereo not drawn) | inactive | 3.98 µM (active) | inactive |
| O=C1C(Cl)=C(NC2CCc3ccccc32)C(=O)c2ncccc21 (stereo not drawn) | inactive | 1.58 µM (active) | inactive |
| CC(C)NC(=O)[C@@H]1C[C@H]1[C@@H](NC(=O)OCc1ccccc1)c1ccccc1 | inactive | 3.98 µM (active) | inactive |
| CC(Cc1ccccc1)C(=O)NCc1ccncc1 (stereo not drawn) | inactive | 2.51 µM (active) | inactive |
